The text below walks through data of ChEMBL document CHEMBL3988442, “University of Dundee, Small-Polar-MMV Screening Library” (2021).

Design in all cases: scale not given: direction of the effect not stated beside the values
The target of test [1] is Protein translocase subunit SecA (Escherichia coli (strain K12)) (UniProt P10408). Nature of the test: Assay to Identify E. coli SecA ATPase Inhibitors. In kind it is functional. As to conditions: 30 µM.
Test [2] has as its target T1, Ubiquitin-activating enzyme e1, putative (Leishmania donovani (strain BPK282A1)) (UniProt E9BSI1).
T1 sequence (whole entry): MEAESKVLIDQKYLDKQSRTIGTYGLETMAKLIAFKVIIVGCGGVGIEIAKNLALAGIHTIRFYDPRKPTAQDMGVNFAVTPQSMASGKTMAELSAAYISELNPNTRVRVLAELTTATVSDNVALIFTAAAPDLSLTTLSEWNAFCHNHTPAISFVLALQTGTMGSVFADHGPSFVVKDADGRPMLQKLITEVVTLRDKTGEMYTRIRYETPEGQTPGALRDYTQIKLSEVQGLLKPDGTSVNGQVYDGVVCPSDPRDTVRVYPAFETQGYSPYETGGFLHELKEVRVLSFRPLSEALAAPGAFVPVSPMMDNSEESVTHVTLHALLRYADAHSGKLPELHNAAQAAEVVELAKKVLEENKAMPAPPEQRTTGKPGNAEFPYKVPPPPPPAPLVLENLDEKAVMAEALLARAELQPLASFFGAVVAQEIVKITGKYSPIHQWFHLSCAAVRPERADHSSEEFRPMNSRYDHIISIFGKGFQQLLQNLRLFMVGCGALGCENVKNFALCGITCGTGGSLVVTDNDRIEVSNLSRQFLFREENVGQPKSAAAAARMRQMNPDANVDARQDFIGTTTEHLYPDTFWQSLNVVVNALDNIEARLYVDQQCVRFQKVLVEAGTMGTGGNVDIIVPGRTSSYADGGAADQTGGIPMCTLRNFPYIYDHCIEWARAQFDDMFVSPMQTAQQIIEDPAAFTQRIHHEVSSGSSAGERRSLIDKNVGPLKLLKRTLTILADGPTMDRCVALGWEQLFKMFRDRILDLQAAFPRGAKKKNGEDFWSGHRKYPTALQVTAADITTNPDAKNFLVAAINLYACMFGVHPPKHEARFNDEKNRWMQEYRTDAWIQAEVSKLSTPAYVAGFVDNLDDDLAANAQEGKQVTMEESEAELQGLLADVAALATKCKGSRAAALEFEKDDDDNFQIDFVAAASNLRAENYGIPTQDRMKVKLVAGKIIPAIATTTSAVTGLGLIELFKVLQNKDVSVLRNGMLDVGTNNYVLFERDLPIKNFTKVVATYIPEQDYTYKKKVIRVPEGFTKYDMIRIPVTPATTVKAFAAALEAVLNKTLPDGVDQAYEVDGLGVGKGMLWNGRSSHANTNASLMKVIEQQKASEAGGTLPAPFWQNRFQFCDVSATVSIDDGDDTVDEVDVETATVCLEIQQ
Nature of the test: Leishmania donovani Ubiquitin Activating Enzyme (LdE1). To be noted: 30 µM. In kind it is functional.

Test [3] addresses Sialic acid-binding Ig-like lectin 9 (Homo sapiens) (UniProt Q9Y336). As to the kind of experiment: Hs-Siglec9 ALPHAscreen SOP 20170721. To be noted: 10 µM.
For test [4], the system named is Trypanosoma cruzi. As to the kind of experiment: Trypanosoma cruzi phosphomannomutase and mannose-1-phosphate guanylyltransferase assay. In kind it is functional. As to conditions: 10 µM.
In test [5] the target is T2, Arginase-2, mitochondrial (Homo sapiens) (UniProt P78540).
T2 sequence (whole entry): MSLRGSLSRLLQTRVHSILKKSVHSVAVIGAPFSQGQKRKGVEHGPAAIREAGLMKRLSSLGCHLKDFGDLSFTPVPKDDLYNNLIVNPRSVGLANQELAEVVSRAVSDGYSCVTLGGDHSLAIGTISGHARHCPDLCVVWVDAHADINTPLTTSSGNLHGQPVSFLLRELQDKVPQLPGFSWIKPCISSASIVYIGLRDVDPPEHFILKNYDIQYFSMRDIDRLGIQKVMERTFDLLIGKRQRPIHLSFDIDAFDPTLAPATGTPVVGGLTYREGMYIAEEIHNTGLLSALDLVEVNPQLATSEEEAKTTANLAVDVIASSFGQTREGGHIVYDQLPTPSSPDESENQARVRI
Nature of the test: in vitro enzyme assay to detect the production of urea directly proportional to the activity of Arginase II. Also: in the data most compounds retested in dose-response had high values. In kind it is functional. As to conditions: 33.3 µM.

The target in test [6] is T3, Proteasome subunit beta (Trypanosoma cruzi) (UniProt O96673).
T3 sequence (whole entry): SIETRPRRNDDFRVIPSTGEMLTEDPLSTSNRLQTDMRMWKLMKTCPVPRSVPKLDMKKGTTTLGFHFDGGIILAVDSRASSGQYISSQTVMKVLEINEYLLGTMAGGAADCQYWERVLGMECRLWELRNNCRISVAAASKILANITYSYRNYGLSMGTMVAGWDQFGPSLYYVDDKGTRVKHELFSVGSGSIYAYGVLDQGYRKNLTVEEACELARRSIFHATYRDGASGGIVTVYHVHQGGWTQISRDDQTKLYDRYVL
As to the kind of experiment: Trypanosoma cruzi proteasome chymotrypsin-like activity (TcProtChymo) assay. Also: in the data most compounds retested in dose-response had high values. In kind it is functional. As to conditions: 9.37 µM.

Test [7] is filed under the species Homo sapiens. As to the kind of experiment: To identify inhibition of the IFN signalling (Jak-Stat) pathway via expression of an eGFP reporter gene under the control of an IFN-stimulated response element (ISRE) containing MxA promoter. In kind it is functional. To be noted: 30 µM.
For test [8], the target named is T4, Tyrosyl-tRNA synthetase, putative (Trypanosoma cruzi (strain CL Brener)) (UniProt Q4DSP6).
T4 sequence (whole entry): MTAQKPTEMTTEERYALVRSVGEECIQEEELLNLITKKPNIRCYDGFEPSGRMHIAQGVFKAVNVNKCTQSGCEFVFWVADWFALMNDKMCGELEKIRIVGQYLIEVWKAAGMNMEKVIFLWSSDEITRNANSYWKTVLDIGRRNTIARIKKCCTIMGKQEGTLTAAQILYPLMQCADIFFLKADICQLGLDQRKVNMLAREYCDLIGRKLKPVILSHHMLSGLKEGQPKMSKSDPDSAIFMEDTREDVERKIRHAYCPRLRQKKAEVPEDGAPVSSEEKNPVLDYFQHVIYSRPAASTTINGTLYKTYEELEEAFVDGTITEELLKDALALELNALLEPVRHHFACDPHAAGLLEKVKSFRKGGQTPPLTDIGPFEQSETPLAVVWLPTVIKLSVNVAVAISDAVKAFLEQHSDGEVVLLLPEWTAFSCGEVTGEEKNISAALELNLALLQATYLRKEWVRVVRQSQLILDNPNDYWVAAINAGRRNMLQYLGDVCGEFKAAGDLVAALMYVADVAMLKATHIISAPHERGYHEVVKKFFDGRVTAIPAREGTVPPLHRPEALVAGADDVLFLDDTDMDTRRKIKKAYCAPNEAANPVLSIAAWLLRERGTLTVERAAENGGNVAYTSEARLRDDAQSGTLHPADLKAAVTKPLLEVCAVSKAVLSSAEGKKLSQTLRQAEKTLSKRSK
Nature of the test: Trypanosoma cruzi tyrosyl tRNA synthetase (TcYRS) _High Tyrosine SOP. Also: in the data most compounds retested in dose-response had high values. It counts as functional. As to conditions: 30 µM.

Test [9] deals with T4, Tyrosyl-tRNA synthetase, putative (Trypanosoma cruzi (strain CL Brener)). Nature of the test: Trypanosoma cruzi tyrosyl tRNA synthetase (TcYRS) SOP. It counts as functional. As to conditions: 30 µM.
Test [10] concerns the target Chromo domain-containing protein 1 (Saccharomyces cerevisiae (strain ATCC 204508 / S288c) (Baker's yeast)) (UniProt P32657). Nature of the test: ScCHD-1 Enzyme Inhibition Assay. Also: in the data most compounds retested in dose-response had high values. In kind it is functional. As to conditions: 30 µM.

For part of these data: Potency and affinity values are given separately.

Chain of Protein translocase subunit SecA (Escherichia coli (strain K12)) (P10408 whole entry): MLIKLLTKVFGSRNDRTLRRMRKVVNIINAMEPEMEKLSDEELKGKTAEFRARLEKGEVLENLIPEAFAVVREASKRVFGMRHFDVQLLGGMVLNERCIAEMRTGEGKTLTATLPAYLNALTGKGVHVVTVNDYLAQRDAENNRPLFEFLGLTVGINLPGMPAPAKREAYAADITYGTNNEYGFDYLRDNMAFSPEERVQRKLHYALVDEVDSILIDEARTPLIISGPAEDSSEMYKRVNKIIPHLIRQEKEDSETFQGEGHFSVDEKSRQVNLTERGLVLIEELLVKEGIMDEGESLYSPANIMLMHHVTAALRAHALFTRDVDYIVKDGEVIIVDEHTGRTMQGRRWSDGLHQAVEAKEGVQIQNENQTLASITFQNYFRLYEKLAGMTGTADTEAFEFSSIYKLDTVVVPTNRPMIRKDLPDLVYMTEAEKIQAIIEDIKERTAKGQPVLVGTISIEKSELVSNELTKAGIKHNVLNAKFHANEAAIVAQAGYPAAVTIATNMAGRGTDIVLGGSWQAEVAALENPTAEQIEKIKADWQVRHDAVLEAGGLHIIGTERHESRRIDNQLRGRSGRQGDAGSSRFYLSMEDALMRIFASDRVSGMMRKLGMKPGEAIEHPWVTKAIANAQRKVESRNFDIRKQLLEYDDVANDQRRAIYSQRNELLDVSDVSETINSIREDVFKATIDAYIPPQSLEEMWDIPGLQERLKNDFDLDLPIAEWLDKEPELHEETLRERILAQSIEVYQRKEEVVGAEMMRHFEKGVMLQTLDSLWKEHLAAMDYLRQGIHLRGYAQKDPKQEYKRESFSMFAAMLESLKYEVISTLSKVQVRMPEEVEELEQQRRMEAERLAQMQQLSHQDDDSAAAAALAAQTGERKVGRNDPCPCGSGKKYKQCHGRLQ
Chain of Sialic acid-binding Ig-like lectin 9 (Homo sapiens) (Q9Y336 whole entry): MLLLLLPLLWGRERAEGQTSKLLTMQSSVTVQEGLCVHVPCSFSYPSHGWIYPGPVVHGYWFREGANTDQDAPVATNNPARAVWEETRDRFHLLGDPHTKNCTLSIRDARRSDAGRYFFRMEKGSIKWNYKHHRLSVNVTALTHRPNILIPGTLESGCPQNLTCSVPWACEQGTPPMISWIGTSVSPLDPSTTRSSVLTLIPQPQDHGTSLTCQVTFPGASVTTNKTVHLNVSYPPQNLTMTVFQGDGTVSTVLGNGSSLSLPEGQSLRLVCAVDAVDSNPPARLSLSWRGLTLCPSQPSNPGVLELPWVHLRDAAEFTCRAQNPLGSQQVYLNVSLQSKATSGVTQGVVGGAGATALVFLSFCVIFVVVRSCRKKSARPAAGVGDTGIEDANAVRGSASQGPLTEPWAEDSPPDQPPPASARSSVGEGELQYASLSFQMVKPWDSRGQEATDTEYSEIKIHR
Chain of Chromo domain-containing protein 1 (Saccharomyces cerevisiae (strain ATCC 204508 / S288c) (Baker's yeast)) (P32657 whole entry, the tested form may be a part): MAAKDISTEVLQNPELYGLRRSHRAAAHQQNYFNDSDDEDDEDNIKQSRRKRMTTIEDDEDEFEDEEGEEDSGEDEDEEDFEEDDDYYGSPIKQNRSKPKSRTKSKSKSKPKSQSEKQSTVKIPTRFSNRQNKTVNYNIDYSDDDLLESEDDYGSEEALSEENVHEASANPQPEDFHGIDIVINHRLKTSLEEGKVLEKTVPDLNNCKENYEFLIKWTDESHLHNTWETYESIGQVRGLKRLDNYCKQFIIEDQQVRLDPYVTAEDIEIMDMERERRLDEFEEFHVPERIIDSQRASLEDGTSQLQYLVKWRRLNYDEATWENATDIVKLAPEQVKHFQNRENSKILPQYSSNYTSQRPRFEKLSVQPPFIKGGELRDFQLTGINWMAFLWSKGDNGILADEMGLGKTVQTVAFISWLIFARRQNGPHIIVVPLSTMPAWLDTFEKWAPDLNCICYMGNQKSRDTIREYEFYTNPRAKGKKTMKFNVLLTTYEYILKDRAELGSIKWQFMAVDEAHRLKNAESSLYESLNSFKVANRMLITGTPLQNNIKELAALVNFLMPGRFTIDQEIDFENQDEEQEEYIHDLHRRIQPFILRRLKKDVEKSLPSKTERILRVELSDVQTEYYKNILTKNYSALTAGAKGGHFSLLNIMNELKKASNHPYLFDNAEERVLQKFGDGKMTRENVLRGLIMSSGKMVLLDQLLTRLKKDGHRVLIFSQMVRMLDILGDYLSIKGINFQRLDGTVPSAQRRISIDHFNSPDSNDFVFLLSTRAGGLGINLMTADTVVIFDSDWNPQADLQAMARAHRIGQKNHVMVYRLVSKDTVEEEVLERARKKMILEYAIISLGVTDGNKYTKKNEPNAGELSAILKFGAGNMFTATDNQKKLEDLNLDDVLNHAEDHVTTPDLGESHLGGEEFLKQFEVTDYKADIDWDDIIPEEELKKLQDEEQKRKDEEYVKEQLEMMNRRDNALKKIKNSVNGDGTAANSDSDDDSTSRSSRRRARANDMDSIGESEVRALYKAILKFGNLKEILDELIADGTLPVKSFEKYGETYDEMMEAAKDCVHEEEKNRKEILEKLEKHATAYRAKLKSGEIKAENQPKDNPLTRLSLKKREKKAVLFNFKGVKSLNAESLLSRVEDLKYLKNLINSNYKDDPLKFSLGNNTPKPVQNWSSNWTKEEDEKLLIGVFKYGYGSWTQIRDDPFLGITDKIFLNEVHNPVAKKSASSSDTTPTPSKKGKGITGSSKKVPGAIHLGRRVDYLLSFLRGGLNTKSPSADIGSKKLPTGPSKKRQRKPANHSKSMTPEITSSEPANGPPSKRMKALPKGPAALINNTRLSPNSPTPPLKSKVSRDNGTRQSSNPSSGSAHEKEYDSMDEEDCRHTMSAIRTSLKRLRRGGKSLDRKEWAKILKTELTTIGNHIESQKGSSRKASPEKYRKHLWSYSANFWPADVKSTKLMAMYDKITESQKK

Take `Cc1nc(-c2ccc(C(=O)O)cc2)cc(C2CCN(C(C)C)C2)n1` (stereo not given): the Percent Effect was -2.82% in [1]; 12% in test [2]; -4.91% in test [3]; -1.18% in test [4]; 4.87% in test [5]; 10.7% in test [6]. Also, the Percent Effect in test [7] was 8.94%; in [8], 5.29%; in test [9], 15%; in [10] it was -22.5%.
With `COCCO[C@H]1CCN(C(=O)c2cc(C)on2)[C@H]1Cc1ccccc1`, the Percent Effect in test [1] was -2.31%; in test [2], 11.7%; in test [3], 3.34%; in [4], -1.88%; in test [5], -0.913%; in test [6], 7.47%. In addition, the Percent Effect was 18.8% in test [7], 7.73% in test [8], 10% in [9] and -5.82% in test [10].
With `COc1ccc(C2CC(=O)Nc3c2nc2n3CCCC2)cc1O` (stereo not given), the Percent Effect in test [1] was -3.09%; in [2] it was 2.7%; in [3], 6.46%; in test [4], -2.04%; in [5], 7.34%; in test [6], 22.6%. The Percent Effect in test [7] was 23.4%; in test [8], 1.6%; in [9], 14.6%; in [10], -3.18%.
`CC(Nc1cccc(CN2CCOC2=O)c1)C(=O)Nc1ccccc1F` (stereo not given): the Percent Effect in test [1] was -0.263%; in test [2] it was 7.69%; in test [3], 0.909%; in test [4], -1.41%; in [5], 4.51%; in test [6], 3.5%. The Percent Effect in test [7] was 29.9%; in test [8] it was 2.39%; in test [9] it was 8.43%; in test [10], -5.9%.
Take `O=C(c1ccno1)N1CCC2(CC1)C(=O)N(CC1CC1)c1ccccc12`: the Percent Effect in [1] was -0.905%; in test [2], -29.9%; in [3] it was -1.46%; in test [4], -0.75%; in test [5], 3.2%; in test [6] it was 3%. The Percent Effect in test [7] was 5.14%; in test [8], 1.93%; in test [9], 0%; in test [10] it was -3.48%.
Regarding `Cc1nn2cccnc2c1C(=O)N1CCCC(n2ccnc2)C1` (stereo not given), the Percent Effect is 0.231% in test [1]; 13.3% in test [2]; -7.92% in [3]; -2.21% in test [4]; 0% in test [5]; 8.23% in test [6]. The Percent Effect in [7] was 2.09%; in test [8] it was 3.68%; in test [9], 12.8%; in [10] it was -11.1%.
Consider `CS(=O)(=O)N1CCC2(CC1)CC(CC(=O)NC1CC1)c1ccccc12` (stereo not given), for which the Percent Effect was -4.87% in test [1]; 9.09% in test [2]; 1.58% in [3]; 2.04% in test [4]; -3.24% in [5]; 15.4% in [6]. Besides, the Percent Effect in [7] is -6.07%; in test [8] it was 4.74%; in test [9], 10.3%; in test [10] it was 0.815%.
For `CC(C)NC(=O)C1CN(C(=O)c2ccco2)CC12CCOCC2` (stereo not given), the Percent Effect in test [1] is -1.7%; in test [2], 9.09%; in test [3], -6.62%; in test [4], 3.41%; in test [5] it was 3.24%; in [6], 10.2%. The Percent Effect in [7] is -3.41%; in [8] it was 8.95%; in test [9], 12.8%; in [10], -4.15%.
For `COc1ccc(CNCc2ccnc(N3CCOCC3)c2)cc1OC`, the Percent Effect is -2.27% in test [1]; 33.3% in test [2]; -6.8% in test [3]; 5.16% in [4]; -8.61% in test [5]; 10.7% in test [6]. Besides, the Percent Effect is 11.3% in [7], 6.22% in test [8], 20.5% in test [9] and -7.91% in [10].
On to `Cc1ccccc1N1CC2(CCN(S(=O)(=O)c3cccs3)C2)CC1=O` (stereo not given), for which the Percent Effect in test [1] was -1.18%; in test [2], 24.7%; in test [3], -0.756%; in test [4], 0%; in test [5], -15.5%; in test [6], 8.67%. Besides, the Percent Effect in test [7] is 10.2%; in [8] it was 5.8%; in test [9], 2.5%; in test [10] it was -9.98%.
For the molecule `O=C(NCc1cc[nH]n1)N(CCCO)C1CCc2ccccc21` (stereo not given), the Percent Effect in test [1] was -1.28%; in test [2] it was 8%; in test [3], -0.45%; in test [4], 0%; in test [5], -1.77%; in [6] it was 2.29%. In addition, the Percent Effect in test [7] was 1.81%; in [8], 3.68%; in [9] it was 2.56%; in test [10] it was -7.56%.
Consider `Cc1cn2c(n1)CCC(NC(=O)c1cc(Br)cn1C)C2` (stereo not given), for which the Percent Effect is -8.37% in test [1]; 0% in test [2]; 0.858% in [3]; -3.41% in test [4]; -1.33% in test [5]; 8.23% in test [6]. Moreover, the Percent Effect in test [7] was 12.4%; in [8], -1.58%; in [9], 0%; in test [10] it was -4.6%.
